Reference: PMC5540273 (PLoS ONE, 2017)

Experiments:
Conditions in all cases: concentration: 1 μM, replicates: in singlicate; n = 1
ROCK1 = system: ROCK1
ROCK2 = system: ROCK2
ROS1 = system: ROS1
[1] = system: RPS6KA4(Kin.Dom.1-N-terminal)
[2] = system: RPS6KA4(Kin.Dom.2-C-terminal)
[3] = system: RPS6KA5(Kin.Dom.1-N-terminal)
[4] = system: RPS6KA5(Kin.Dom.2-C-terminal)
[5] = system: T1, RSK1(Kin.Dom.1-N-terminal)
T1 construct: gene RPS6KA1

[6] = system: T2, RSK1(Kin.Dom.2-C-terminal)
T2 construct: gene RPS6KA1

[7] = system: T3, RSK2(Kin.Dom.1-N-terminal)
T3 construct: gene RPS6KA3
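Note: KINOMEscan kinase panel screen.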

Structure (SMILES)	%Inh (ROCK1) [%]	%Inh (ROCK2) [%]	%Inh (ROS1) [%]	%Inh [1] [%]	%Inh [2] [%]	%Inh [3] [%]	%Inh [4] [%]	%Inh [5] [%]	%Inh [6] [%]	%Inh [7] [%]
C[C@@H]1CCCCN1c1cc(-c2ccc3c(N)n[nH]c3c2)nc(N)n1 [GSK2258759]	0	0	5	4	0	14	10	5	14	0
Cc1ccc(-c2cc(-c3c[nH]nc3-c3ccccn3)ccn2)cc1 [GW684088]	25	17	37	2	0	2	19	8	24	6
Cc1cccc(-c2nc(Nc3ccc4[nH]ncc4c3)c3ccccc3n2)n1 [GW857175]	29	52	17	0	33	0	5	15	50	18
O=C(O)COc1ncnc2cc(-c3ccc4[nH]ncc4c3)sc12	27	61	3	15	17	0	0	21	34	13
COc1cccc(-c2cc(-c3c[nH]nc3-c3ccccn3)ccn2)c1 [GW680338]	0	0	0	18	0	0	7	0	9	0
CCCc1ccc(S(=O)(=O)NC2CCN(c3ccnc(Nc4ccc(F)cc4)n3)C2)cc1 (stereo not drawn) [GSK1379715]	11	0	0	0	0	0	0	7	0	8
COc1ccc(C2=C(Nc3cccc(C(=O)O)c3)C(=O)NC2=O)cc1 [SB-390765]	20	0	14	19	17	2	9	30	7	34
O=S(=O)(c1ccc(-c2ccnc3[nH]ccc23)cc1)N1CCCC1 [GSK846226]	81	82	12	5	56	8	76	8	54	18
Cn1cncc1-c1ccc2ncnc(Nc3ccc(OCc4ccccc4)cc3)c2c1 [GW320571]	3	17	9	13	0	28	0	0	0	18
Cc1cc(NCC(c2ccccc2)c2ccccc2)nc(NCc2ccc(C(F)(F)F)cc2)n1 [GW497681]	0	23	0	0	0	0	1	0	6	0
COc1ccc(CNC(=O)NC2CCN(c3ccnc(Nc4cc(OC)c(OC)c(OC)c4)n3)C2)cc1 (stereo not drawn) [GSK1379748]	20	31	29	0	0	0	21	0	1	3
COC(=O)c1c(-c2ccccc2)c2cc(C(=O)O)ccc2c(=O)n1Cc1ccccc1	10	0	0	0	6	11	0	0	18	0
Cc1cccc(-c2nc(-c3ccc(S(C)(=O)=O)cc3)sc2-c2ccnc(NCCc3ccccc3)c2)c1	0	0	0	5	2	18	0	0	8	0
CC1=C(C(=O)Nc2cc3cn[nH]c3cc2F)C(c2ccc(C(F)(F)F)cc2)CC(=O)N1 (stereo not drawn) [GSK429286]	99.1	98.2	0	16	0	0	0	5	18	19
Cc1ccc(NC(=O)Nc2cc(C(C)(C)C)nn2-c2ccccc2)cc1 [GSK1014915]	15	0	9	9	0	25	38	16	1	19
Cc1cccc(-c2nc(C)cc(Nc3ccncc3)n2)n1 [GSK257997]	25	10	43	8	0	7	0	29	2	0
COC(=O)c1c(-c2ccccc2)c2cc(OC)ccc2c(=O)n1Cc1ccccc1	0	0	0	0	4	15	0	11	18	0
Fc1cc(Cl)ccc1Nc1ccnc2cc(-c3ccc(CN4CCCCC4)o3)ccc12 [GW560116]	31	24	2	0	0	0	8	0	26	0
